Inconclusive results are not listed. Activity calls are given as the source filed them.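 How the source made its calls, unless noted: active means inhibition over a set limit, the all-compound mean plus 3 SD, in both replicate runs; inconclusive means over that limit in just one replicate run; inactive means at or under that limit in both runs.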

Drawing on PubChem BioAssay, this text covers viability and inhibition for 39 molecules.

The nature of one assay: growth suppression of PTEN-deleted HCT116, pilot screen, cell-based, HCT116 clonal line, CellTiter-Glo (AID 824;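 active means viability at or below 27.92% in each of two runs, the all-compound median minus 4 SD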;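 further: 0% = 20 µM Hyamine control and 100% = vehicle cell control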). To be noted: 60 h, at 10 µM, active compounds read low.
The viability is a read-out of living cells in per cent, often relative to untreated cells. In the case of `Cc1ccc2nc(NC(=O)Cn3cc4c(n3)CCCCC4)sc2c1`, the viability is 97% (inactive).

As for `Cn1c(=O)oc2cc(S(=O)(=O)N3CCN(c4ccccn4)CC3)ccc21`, the viability is 69.4% (inactive).

For the molecule `Cc1cccc(N(CC(=O)N2CCCC2)S(=O)(=O)c2ccccc2)c1C`, the viability was 93.6% (inactive).

Regarding `CC(Sc1n[nH]c(=O)[nH]c1=O)C(=O)OCc1ccccc1` (configuration not stated), the viability was 98.5% (inactive).

For `O=C(Nc1ccncc1)c1cc2ccccc2o1`, the viability is 95.9% (inactive).

In the case of `CCOc1ccccc1NC(=O)C1CCCN(S(=O)(=O)c2cccc3cccnc23)C1` (configuration not stated), the viability is 71.9% (inactive).

Regarding `O=C(Nc1nc(-c2ccncc2)cs1)C1COc2ccccc2O1` (configuration not stated), the viability was 83.9% (inactive).

Regarding `CC(C)C(CO)NC(=O)CC(=O)NC(CO)C(C)C` (configuration not stated), the viability is 97.3% (inactive).

As to `C(=N\n1cnnc1)/c1cccc(OCCOc2ccccc2)c1`, the viability was 94.9% (inactive).

`C/C=C/COC(=O)c1[nH]c2c(c1C)C(=O)CC(c1ccc(N(C)C)cc1)C2` (configuration not stated): the viability was 66.6% (inactive).

On to `Cc1ccc(C)c(N2CCN(CCCNC(=O)Cn3cc4c(n3)CCC(C)C4)CC2)c1` (configuration not stated), for which the viability is 2.81% (active).

Take `CCOC(=O)c1ccc(N=c2sc(C(=O)OC)cc(=O)n2Cc2ccco2)cc1`: the viability was 1.63% (active).

Turning to `Cc1ccccc1-c1nc(CN2CCC(C(=O)NC3CCN(Cc4ccccc4)CC3)CC2)c(C)o1`, the viability is 9.9% (active).

Turning to `CC(=O)n1cc(-c2ccncc2)c2ccccc21`, the viability is 82.6% (inactive).

As to `C/C=C/CSc1nc2c(c(=O)[nH]c(=O)n2C)n1Cc1ccc(C)cc1`, the viability was 69.3% (inactive).

Regarding `O=C(NCCN1C(=O)C2C3C=CC(C3)C2C1=O)Nc1ccccn1` (configuration not stated), the viability was 92.2% (inactive).

On to `CC1CCCCN1S(=O)(=O)c1ccc(NC(=O)c2cccs2)cc1` (configuration not stated), for which the viability was 82% (inactive).

With `CCOc1ccc(N(CC(=O)Nc2cccc(OC)c2)S(=O)(=O)c2c(C)noc2C)cc1`, the viability was 70.9% (inactive).

Turning to `CCOC(=O)N1CCN(C(=O)CN(C2CCCCC2)S(=O)(=O)c2ccc(F)cc2)CC1`, the viability was 103% (inactive).

In the case of `COc1cccc(-c2nc(CS(=O)(=O)CC(=O)Nc3cc(C)ccc3C)c(C)o2)c1`, the viability was 91.4% (inactive).

As for `Cc1cc(=O)oc2c1ccc1oc(/C(=N/O)c3ccccc3)c(C)c12`, the viability is 65.4% (inactive).

Turning to `Cc1cc(/C=N/n2cnnc2)c(C)n1-c1cccc(Cl)c1`, the viability was 73.2% (inactive).

For `Cc1cc(C)c2c(=O)n(CC(=O)NCCCN3CCOCC3)sc2n1`, the viability was 56.5% (inactive).

The next assay can be described thus: inhibitors of the yeast RAM network, pilot screen, dse1pr::URA3 reporter, 5-FOA selection (AID 869).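 Further: 0% = DMSO wells with no growth and 100% = 10 µM 1-NA-PP1 with full growth; RAM network block rescues cells from 5-FOA so hits raise OD615 growth.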 The settings on record: S. cerevisiae dse1pr::URA3 5-FOA growth, OD615, 2 d; at 10 µM; active compounds read high; strain carries analog-sensitive mutant Cbk1 kinase.
The term inhibition denotes the drop in the measured response relative to a control, in per cent. For the molecule `CN(C)c1ccc(NC(=O)Cn2cc3c(n2)CCCC3)cc1`, the inhibition was 2% (inactive).

As for `CCOC(=O)c1cc(NC(=O)SCC(=O)O)c(C)nc1C`, the inhibition was 0.56% (inactive).

In the case of `Cc1nc2ccccc2c2oc(C(=O)NCC3COc4ccccc4O3)cc12` (configuration not stated), the inhibition is 1.69% (inactive).

Regarding `O=C(CS(=O)(=O)c1cn(Cc2ccc(F)cc2)c2ccccc12)N1CCCCC1`, the inhibition is 2.3% (inactive).

With `Cc1ccc(C2c3c(oc4ccccc4c3=O)C(=O)N2c2nnc(C(C)C)s2)o1` (configuration not stated), the inhibition is 0.83% (inactive).

`Cc1cc(C)c2c(=O)n(CC(=O)NCCCN3CCN(c4ccccc4F)CC3)sc2n1`: the inhibition was 1.52% (inactive).

Consider `COc1ccccc1S(=O)(=O)Cc1ccc(C(=O)NCCN2CCCCCC2)o1`, for which the inhibition is 1.38% (inactive).

Consider `COc1ccc(C2C(C(=O)Nc3cccnc3)=C(C)Nc3nc(-c4cccs4)nn32)cc1OC` (configuration not stated), for which the inhibition is -0.09% (inactive).

For the molecule `Cc1cc(=O)oc2cc(OCC#N)ccc12`, the inhibition was 0.155% (inactive).

Turning to `CC1=C(C(N)=O)C(c2ccccn2)n2nc(SCc3ccccc3)nc2N1` (configuration not stated), the inhibition is 0.46% (inactive).

`OC1(c2cccc(C(F)(F)F)c2)CCN(c2ccc(-c3ccccc3)nn2)CC1`: the inhibition was 1.11% (inactive).

Take `CCOC(=O)CSC1=C(C#N)C(c2ccc(C)o2)CC(=O)N1` (configuration not stated): the inhibition was 1.17% (inactive).

`O=C(Nc1nc2c(s1)CCCC2)C1COc2ccccc2O1` (configuration not stated): the inhibition is 0.75% (inactive).

`Cc1ccccc1Cn1nc(C)c(NC(=O)c2noc3c2CCc2ccccc2-3)c1C`: the inhibition is 1.23% (inactive).

As for `O=C(C1CC1)N1CCc2cc(Br)cc(S(=O)(=O)N3CCOCC3)c21`, the inhibition is 1.35% (inactive).

For the molecule `C/C=C/COC(=O)c1[nH]c2c(c1C)C(=O)CC(c1ccco1)C2` (configuration not stated), the inhibition was 0.985% (inactive).

With `Cc1ccc2nc(NC(=O)Cn3cc4c(n3)CCCCC4)sc2c1`, the inhibition was 2.76% (inactive).

Take `Cn1c(=O)oc2cc(S(=O)(=O)N3CCN(c4ccccn4)CC3)ccc21`: the inhibition was 1.97% (inactive).

In the case of `Cc1cccc(N(CC(=O)N2CCCC2)S(=O)(=O)c2ccccc2)c1C`, the inhibition was 2.05% (inactive).

On to `CC(Sc1n[nH]c(=O)[nH]c1=O)C(=O)OCc1ccccc1` (configuration not stated), for which the inhibition is 1.66% (inactive).

As for `O=C(Nc1ccncc1)c1cc2ccccc2o1`, the inhibition was 1.73% (inactive).

Regarding `CCOc1ccccc1NC(=O)C1CCCN(S(=O)(=O)c2cccc3cccnc23)C1` (configuration not stated), the inhibition was 1.14% (inactive).

In the case of `O=C(Nc1nc(-c2ccncc2)cs1)C1COc2ccccc2O1` (configuration not stated), the inhibition was 0.095% (inactive).

With `CC(C)C(CO)NC(=O)CC(=O)NC(CO)C(C)C` (configuration not stated), the inhibition is 2.15% (inactive).

As to `C(=N\n1cnnc1)/c1cccc(OCCOc2ccccc2)c1`, the inhibition is 1.81% (inactive).

Regarding `C/C=C/COC(=O)c1[nH]c2c(c1C)C(=O)CC(c1ccc(N(C)C)cc1)C2` (configuration not stated), the inhibition was 1.9% (inactive).

`Cc1ccc(C)c(N2CCN(CCCNC(=O)Cn3cc4c(n3)CCC(C)C4)CC2)c1` (configuration not stated): the inhibition was 1.44% (inactive).

`CCOC(=O)c1ccc(N=c2sc(C(=O)OC)cc(=O)n2Cc2ccco2)cc1`: the inhibition was 1.42% (inactive).

For the molecule `Cc1ccccc1-c1nc(CN2CCC(C(=O)NC3CCN(Cc4ccccc4)CC3)CC2)c(C)o1`, the inhibition was 1.26% (inactive).

As for `CC(=O)n1cc(-c2ccncc2)c2ccccc21`, the inhibition is 0.135% (inactive).

For `C/C=C/CSc1nc2c(c(=O)[nH]c(=O)n2C)n1Cc1ccc(C)cc1`, the inhibition was 1.98% (inactive).

In the case of `O=C(NCCN1C(=O)C2C3C=CC(C3)C2C1=O)Nc1ccccn1` (configuration not stated), the inhibition was 0.595% (inactive).

On to `CC1CCCCN1S(=O)(=O)c1ccc(NC(=O)c2cccs2)cc1` (configuration not stated), for which the inhibition is 1.48% (inactive).

Take `CCOc1ccc(N(CC(=O)Nc2cccc(OC)c2)S(=O)(=O)c2c(C)noc2C)cc1`: the inhibition is -0.41% (inactive).

Regarding `CCOC(=O)N1CCN(C(=O)CN(C2CCCCC2)S(=O)(=O)c2ccc(F)cc2)CC1`, the inhibition was -0.815% (inactive).

With `COc1cccc(-c2nc(CS(=O)(=O)CC(=O)Nc3cc(C)ccc3C)c(C)o2)c1`, the inhibition is 3.55% (inactive).

Regarding `Cc1cc(=O)oc2c1ccc1oc(/C(=N/O)c3ccccc3)c(C)c12`, the inhibition was 0.035% (inactive).

For `Cc1cc(/C=N/n2cnnc2)c(C)n1-c1cccc(Cl)c1`, the inhibition was 2.75% (inactive).

On to `Cc1cc(C)c2c(=O)n(CC(=O)NCCCN3CCOCC3)sc2n1`, for which the inhibition was 1.51% (inactive).
